The campaign covered roughly 300,000 compounds. About 2,700 (0.9%) were called active. The sample holds actives, similar compounds and a random draw of the others, so the mix is not that of the screen.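 The calls were made as follows: active = mean inhibition of at least 30% with at least half of replicates also reaching 30%; inconclusive = no clear call, values can overlap the other calls; inactive = the rest.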
Each compound was assayed against Golgi-associated PDZ and coiled-coil motif-containing protein (Homo sapiens) (UniProt Q9HD26) (assay: untagged CAL PDZ binding inhibitors, primary screen, biochemical, fluorescence polarization, HTS (AID 602252;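 also: 0% = DMSO neutral control and 100% = excess unlabeled competitor peptide PRC23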)). Details: purified CAL PDZ, TMR-peptide fluorescence polarization, 1 h; at 24.9 µM; stronger effect = higher value.
`Oc1[nH]c2ccccc2c1N=Nc1c(F)c(F)c(F)c(F)c1F` was tested, and the inhibition was -3.27% (inactive).
With `Cc1cc2c(cc1C)NC1(C[C@H]3CCC(=O)N4CC[C@@H](C1)[C@@H]34)C(=NC(C)(C)CC(C)(C)C)N2` (stereo partly drawn) the inhibition was -3.52% (inactive).
`CCCC(O)(c1ccccc1)C(c1ccccc1)c1ccccn1` (stereo not drawn) was tested, and the inhibition was -2.63% (inactive).
With `Cc1nn(-c2ccc(F)cc2)c(Cl)c1/C=C(/CCC(=O)O)c1nc2ccccc2s1` the inhibition was -3.19% (inactive).
For `C=CC[C@@H](CC(=O)N[C@@H](CO)Cc1ccccc1)C(=O)NCCOC(=O)[C@@H](CC=C)CC(=O)OC(C)(C)C`, the inhibition was -4.88% (inactive).
`COc1ccc(CCNC(=O)c2ccc(NC(=O)CC3SC(N4CCCCC4)=NC3=O)cc2)cc1OC` (stereo not drawn) was tested, and the inhibition was -1.27% (inactive).
For `COc1ccc(CNC(=O)C2CCN(S(=O)(=O)N3CCOCC3)CC2)cc1`, the inhibition was -1.68% (inactive).
With `COc1ccccc1CNC(=O)C1CCN(S(=O)(=O)c2ccc3c(c2)OCCO3)CC1` the inhibition was 80.2% (active).
`C=CCC[C@@H](Cc1ccc(F)cc1)C(=O)OC[C@@H](C)NC(=O)[C@H](CC=C)CC(=O)N(CCO)Cc1ccccc1` was tested, and the inhibition was 3.24% (inactive).
`Cc1cccc(C=CC(=O)c2ccc(Cl)cc2)c1` was tested, and the inhibition was -5.84% (inactive).
For `CCN1CCN(C(=O)C2(NC(=O)Nc3cccc(F)c3)CCCCC2)CC1`, the inhibition was -0.757% (inactive).
For `COC(=O)c1ccc(NC(=S)Nc2cccc(C)n2)cc1`, the inhibition was 52.8% (active).
With `CCN(C[C@H]1N[C@@](CC)(C(=O)OC)[C@H]2C(=O)N(Cc3ccccc3)C(=O)[C@@H]12)S(=O)(=O)c1ccc(C(F)(F)F)cc1` the inhibition was -1.59% (inactive).
In the case of `CN(CCc1ccccc1)C(=O)c1cccc(NC(=O)Cc2cccc(NC(=O)C3CCCN(C(=O)C4CCC4)C3)c2)c1` (stereo not drawn), the inhibition is reported as -1.08% (inactive).
For `Cc1csc(NC(=O)C2CCN(S(=O)(=O)c3ccccc3)CC2)n1`, the inhibition was 3.13% (inactive).
For `CCOc1cc(C(=O)N(Cc2ccccc2)c2ccc(C)cc2)ccc1OCC(=O)N1CCOCC1`, the inhibition was -2.56% (inactive).
In the case of `COc1ccc(CC(NC(C)=O)C(=O)NC2CCN(C(=O)C3CC3)CC2)cc1OC` (stereo not drawn), the inhibition is reported as 5.28% (inactive).
In the case of `Cc1ccc(N=Cc2c(O)cc(C)oc2=O)c(C)c1`, the inhibition is reported as -1.38% (inactive).
For `Cc1cc(-c2nnc(SCC(=O)Nc3ccc(S(N)(=O)=O)cc3)n2N)n[nH]1`, the inhibition was 2.84% (inactive).
`COc1cccc(OCc2cc(C(=O)N3CCN(C(=O)c4ccco4)CC3)no2)c1` was tested, and the inhibition was 139% (active).
In the case of `NC(=O)CSc1nnc(NC(=O)c2ccc3ccccc3c2)s1`, the inhibition is reported as -4.05% (inactive).
`CS(=O)(=O)c1sc(C(=O)NC(=S)Nc2ccc(OC(F)(F)F)cc2)c2c1C=CCC2` was tested, and the inhibition was 106% (active).
In the case of `COc1ccc(CNCCCn2cnc3c(OCc4ccccc4)ncnc32)cc1`, the inhibition is reported as -2.18% (inactive).
For `COc1ccc(C2=Nn3c(nnc3-c3ccccc3OC)SC2)cc1OC1CCCC1`, the inhibition was -2.41% (inactive).
For `COc1cccc(CC(=O)Nc2nc(-c3ccc(OC)c(OC)c3)cs2)c1`, the inhibition was -0.162% (inactive).
In the case of `O=C1[C@@H](c2ccccc2)[C@@H](c2ccccc2)N1c1cccnc1`, the inhibition is reported as -3.46% (inactive).
For `NN=C(NN=Cc1ccccc1)c1ccccc1`, the inhibition was -2.94% (inactive).
For `COc1ccc(Nc2ncnc3sc(-c4ccccc4)cc23)c(OC)c1`, the inhibition was 179% (active).
In the case of `COC(=O)[C@]1(Cc2ccccc2)N[C@H](CN(C)S(=O)(=O)c2ccc(OC(F)(F)F)cc2)[C@@H]2C(=O)N(Cc3ccccc3)C(=O)[C@@H]21`, the inhibition is reported as -5.9% (inactive).
With `CCOc1ccc(NC(=O)CN(C)C(=O)CSc2ccccc2)cc1OCC` the inhibition was -0.51% (inactive).
For `O=C1/C(=C\c2ccc([N+](=O)[O-])cc2)CS(=O)(=O)C/C1=C/c1ccc([N+](=O)[O-])cc1`, the inhibition was -4.54% (inactive).
With `O=S(=O)(c1ccc(OCC(O)CN2CCN(c3ccccc3Cl)CC2)cc1)N1CCOCC1` (stereo not drawn) the inhibition was -2.34% (inactive).
With `CCCCNC(=O)C(C)N(CCN(C)C)C(=O)CCCCCN1C(=O)NC(c2ccc(Cl)cc2)C(C(=O)OCc2ccccc2)=C1C` (stereo not drawn) the inhibition was -7.11% (inactive).
For `NC(=O)C1(Nc2ccc([N+](=O)[O-])cc2)CCCC1`, the inhibition was -0.108% (inactive).
In the case of `O=C1CN(C(=O)COC(=O)/C=C/c2ccc(F)cc2)c2ccccc2N1`, the inhibition is reported as -2.46% (inactive).
With `COc1cc(O)c2c(=O)c3c(O)c(O)ccc3oc2c1OC` the inhibition was -1.48% (inactive).
`S=C(c1ccc(-c2ccccc2)o1)N1CCCCC1` was tested, and the inhibition was 54.6% (active).
With `Cn1cccc1/C=C1\SC(=S)N(NC(=O)c2ccc(Cl)cc2)C1=O` the inhibition was 64.1% (active).
With `Cc1ccc(S(=O)(=O)N(C)c2ccc(OCC(=O)NC3=NCCS3)cc2)cc1` the inhibition was -1.61% (inactive).
`O=C(NCCCc1ccccc1)C1CCC(=O)N(CCc2ccc(Cl)cc2)C1` (stereo not drawn) was tested, and the inhibition was -3.25% (inactive).
For `O=C(Nc1cccc(S(=O)(=O)N2CCCCC2)c1)c1cncc(Br)c1`, the inhibition was 0.772% (inactive).
With `COc1ccc(C2CC(=O)NC(=O)C2)cc1` the inhibition was -5.54% (inactive).
For `C=Cn1c(C(=O)O)ccc1-c1ccc(OC)cc1`, the inhibition was 37.7% (active).
For `CC[C@@H]1CCCCc2ccccc2[C@@H](C(=O)C[C@H](O)CC(C)=O)OC1=O`, the inhibition was 1.2% (inactive).
For `Cc1ccc(NC(=O)c2cccc(S(=O)(=O)N3CCCc4ccccc43)c2)nc1`, the inhibition was 44.8% (active).
In the case of `CCCCCCn1c(SCC(=O)c2ccccc2)nc2c1c(=O)[nH]c(=O)n2C`, the inhibition is reported as -0.797% (inactive).
In the case of `COC(=O)c1ccc(NC(=O)Nc2ccc(C)cc2)cc1`, the inhibition is reported as -0.88% (inactive).
For `O=C(Nc1ccn(CCCNCc2ccc3[nH]ccc3c2)c(=O)n1)OCc1ccccc1`, the inhibition was -6.18% (inactive).
With `CC(=O)NC(=S)Nc1ccc(NC(=S)NC(=O)c2ccc([N+](=O)[O-])cc2)cc1` the inhibition was 56.3% (active).
For `C=CCOC(=O)N1CCC2CC1c1cc(-c3ccc(OC)cc3)ccc12` (stereo not drawn), the inhibition was -1.31% (inactive).
With `Cc1[nH]n(-c2ccc([N+](=O)[O-])cc2)c(=O)c1C=NCCN1CCN(C(=O)c2ccccc2F)CC1` the inhibition was 51.8% (active).
`O=C(O)CN(Cc1ccco1)S(=O)(=O)c1ccccc1` was tested, and the inhibition was -2.04% (inactive).
For `CCCNC(=O)CCc1c(C)nc2c(c(C)nn2-c2ccccc2)c1C`, the inhibition was -0.965% (inactive).
For `O=C(Nc1cccc(S(=O)(=O)N2CCOCC2)c1)C12CC3CC(CC(C3)C1)C2`, the inhibition was -2.14% (inactive).
`CSc1ccc(-c2c(C#N)c(N)nc3c2c(C)nn3-c2ccccc2)cc1` was tested, and the inhibition was -0.521% (inactive).
`COc1ccc(CNC(=O)C[C@H]2C[C@H](C(=O)N3CCOCC3)[C@@]3(CCC4CCCC4)c4[nH]c5ccc(Cl)cc5c4CCN3C2=O)cc1OC` was tested, and the inhibition was -0.587% (inactive).
In the case of `Cc1cc(C)cc(OCC(=O)Nc2ccc(N3CCOCC3)cc2N2CCOCC2)c1`, the inhibition is reported as -3.82% (inactive).
`C=CCNc1cnn(-c2ccc(C)cc2)c(=O)c1Cl` was tested, and the inhibition was 82% (active).
In the case of `CCOc1ccc(NC(=O)C2CC(=O)N=C(N)S2)cc1` (stereo not drawn), the inhibition is reported as -0.069% (inactive).
For `CCC(=O)Nc1ccc2c(c1)nc(CCN1CCN(c3ccccn3)CC1)n2C`, the inhibition was -15.1% (inactive).
For `COC(=O)[C@]1(Cc2ccccc2)N[C@H](CN(C)S(=O)(=O)c2ccc(OC(F)(F)F)cc2)[C@@H]2C(=O)N(C)C(=O)[C@@H]21`, the inhibition was -4.26% (inactive).
`COc1cc(C(=O)OCc2cc(=O)n3ccsc3n2)ccc1OC(C)C` was tested, and the inhibition was -4.78% (inactive).
`CN(CCc1ccccc1)C(=O)c1cccc(NC(=O)Cc2ccc([N+](=O)[O-])cc2)c1` was tested, and the inhibition was 0.702% (inactive).
With `O=C(/C=C/c1c(F)cccc1Cl)Nc1nn[nH]n1` the inhibition was 133% (active).
With `CCc1nnc(NC(=O)c2cc(S(=O)(=O)N3CCCCC3)ccc2C)s1` the inhibition was 77.7% (active).
`COc1cccc(CN(C)CC(=O)Nc2ccccc2C(=O)Nc2ccccc2)c1` was tested, and the inhibition was -7.24% (inactive).
`O=C(Cn1cnc2cc([N+](=O)[O-])ccc2c1=O)NC(=O)NCc1ccccc1` was tested, and the inhibition was 65.7% (active).
In the case of `O=C(Cc1ccc(S(=O)(=O)N2CCOCC2)s1)Nc1ccc(Br)c(C(F)(F)F)c1`, the inhibition is reported as -2.21% (inactive).
In the case of `O=C(C1CCN(Cc2ccc(Cl)cc2)CC1)N1CCN(Cc2ccc3c(c2)OCO3)CC1`, the inhibition is reported as 2.38% (inactive).
For `CCOC(=O)C1=C(C)N(C[C@@H]2CC[C@@H](Cc3ccc(-c4ccccc4)cc3)O2)C(=O)NC1c1ccc([N+](=O)[O-])cc1` (stereo partly drawn), the inhibition was -2.42% (inactive).
`COc1ccc(/C=C2\SC(=N)N(c3ccc(F)cc3)C2=O)cc1` was tested, and the inhibition was -1.62% (inactive).
`Cn1c(-c2ccccc2)c[n+]2c1CCCCC2` was tested, and the inhibition was -4.71% (inactive).
For `O=C(Nc1ccccc1)Oc1cccc2cccnc12`, the inhibition was -4.21% (inactive).
For `C=CC[C@@H](CC(=O)N[C@H](CO)Cc1ccccc1)C(=O)N[C@H](C)COC(=O)[C@@H](CC=C)Cc1ccc(F)cc1`, the inhibition was 4.91% (inactive).
`Cc1cc(C)c2c(-n3cccc3)c(NC(=O)OCc3ccccc3)sc2n1` was tested, and the inhibition was -1.91% (inactive).
`N#CCCN1CCN(S(=O)(=O)c2ccc(S(=O)(=O)N3CCCC3)cc2)CC1` was tested, and the inhibition was 2.13% (inactive).
For `Cc1ccc(S(=O)(=O)NCCC(=O)NCc2ccc(Cl)cc2)cc1C`, the inhibition was 66.1% (active).
`Cc1ccc(C(=O)N2CCCC(c3ccccc3)=N2)cc1` was tested, and the inhibition was 4.38% (inactive).
`Cc1ccc(S(=O)(=O)N(C)C)cc1NC(=O)CN1c2cccc3cccc(c23)S1(=O)=O` was tested, and the inhibition was 1.34% (inactive).
`COc1ccc(-c2c(-c3cc(OC)cc(OC)c3)n(C)c3ccc(-c4ccn[nH]4)cc23)cc1` was tested, and the inhibition was -3.15% (inactive).
In the case of `CSc1ccccc1NC(=O)c1cnc2sc(C)cn2c1=O`, the inhibition is reported as -2.14% (inactive).
`O=S(=O)(NCCc1ccccn1)c1cc(Cl)cc(Cl)c1O` was tested, and the inhibition was -0.874% (inactive).
With `O=c1oc2ccccc2c(=O)c2ccccc12` the inhibition was 39.9% (active).
In the case of `O=C(CNC(=O)c1ccccc1F)c1ccc(Br)cc1`, the inhibition is reported as 57.3% (active).
In the case of `Cc1ccc(S(=O)(=O)NCCC(=O)Nc2ccc(C)c(Cl)c2)cc1C`, the inhibition is reported as -1.6% (inactive).
For `CC(Oc1ccc2c(-c3ccccc3)cc(=O)oc2c1)C(=O)NC(Cc1c[nH]c2ccccc12)C(=O)O` (stereo not drawn), the inhibition was 1.66% (inactive).
`CCn1c(SCC(=O)Nc2ccc3c(c2)OCCO3)nnc1-c1ccncc1` was tested, and the inhibition was -1.31% (inactive).
`COc1ccccc1C(=O)CSc1cccc[n+]1[O-]` was tested, and the inhibition was 1.87% (inactive).
